PubChem BioAssay AID977606 (Broad Institute, 2014)
Screen size: about 1,500 compounds; about 430 (29%) were called active. The list is a sample of the results. Measured potencies and affinities stand elsewhere. Unmarked numbers belong to inactive results. How the calls were made is not given here.

Experiment: glucose-independent GLuc insulin release activation – cell-based, INS-1E, Gaussia luciferase, luminescence, cherry-pick, counter-screen for glucose-dependent insulin secretion activators, dose response (AID 977606);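 further: 0% = median of neutral control wells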
Details: INS-1E Gaussia luciferase insulin secretion, no glucose, 100% = twice neutral-control luminescence; series mostly up to 35 µM; activation: at the top concentration

| SMILES | activation [%] |
| --- | --- |
| O=S(=O)(c1ccc(NCCCO)nc1)N1CCOCC1 | -4.23 |
| CCOc1ncccc1C(=O)OCC(=O)NCCc1ccc(S(N)(=O)=O)cc1 | -1.58 |
| CCOC(=O)c1cn(-c2ccccc2)nc1-c1ccncc1 | 16.9 |
| COCCNc1nc(NCCCN(C)C)c2sccc2n1 | -7.39 |
| CCCc1nnc2n1N=C(c1ccc(OC)c(OC)c1)CS2 | -7.53 |
| O=S(=O)(c1cccs1)N1CN(C2CCCCC2)c2nc3ccccc3nc21 | -1.77 |
| Cc1nc(N)c(C#N)c(-c2cccnc2)c1-c1ccccc1 | -1.76 |
| O=C1NC(c2ccccc2)c2c(-c3ccccc3)n[nH]c21 (configuration not stated) | 4.52 |
| C=CCN1C(=O)c2n[nH]c(COC)c2C1c1ccc(F)cc1 (configuration not stated) | 28.3 |
| CNC(=O)C(=O)NCC1OCCCN1S(=O)(=O)c1ccc(F)cc1C (configuration not stated) | 6.38 |
| COc1ccc(-c2ocnc2C(=O)Nc2ccc(N3CCOCC3)cc2N2CCOCC2)cc1OC | -16.6 |
| O=C(Cc1ccsc1)NNC(=O)c1ccccc1Cl | -8.88 |
| C/C=C1\COC(C(=O)NCc2ccccc2)(C(F)(F)F)C=C1C=C(C)C (configuration not stated) | 12.9 |
| CCC(CC)NC(=O)CN1CCN(S(=O)(=O)c2cccs2)CC1 | -5.53 |
| COc1ccc(CCNC(=O)CCCc2nnc3n(C)c(=O)c4sccc4n23)cc1OC | 20.7 |
| Cc1cc(Oc2cccnc2)ccc1NC(=O)Cc1cn(C)c2ccccc12 | -5.92 |
| Cc1ccc2c(c1)N(C(C)C(=O)NCc1cccs1)C(=O)CO2 (configuration not stated) | -11.5 |
| CCCn1c(C)cc(C)c(C#N)c1=O | 2.75 |
| C[C@H]1CN([C@@H](C)CO)C(=O)c2cc(C#CCc3ccccc3)cnc2O[C@@H]1CN(C)C(=O)C1CC1 | -25.5 |
| COc1ccccc1-c1cnc2c(c1)C(=O)N([C@H](C)CO)C[C@@H](C)[C@@H](CN(C)C(C)=O)O2 | 33.6 |
| C[C@H](CO)N1C[C@H](C)[C@@H](CN(C)C(=O)CC2CC2)Oc2cc(C#CC(C)(C)O)ccc2S1(=O)=O | 18 |
| COCC(=O)N(C)C[C@H]1Oc2cc(Br)ccc2S(=O)(=O)N([C@H](C)CO)C[C@H]1C | -3 |
| Cc1c(P(=S)(c2ccccc2)c2ccccc2)[n+]2ccccc2n1C/C=C/c1ccccc1 | 35.7 |

| SMILES | activation [%] |
| --- | --- |
| COc1cc2c(cc1OC)-c1cc(Nc3ccccc3Br)nc(=O)n1CC2 | -12.7 |
| CCNc1nc(C)nc2c1oc1ccccc12 | -3.38 |
| O=C(COC(=O)c1ncc(Cl)c(Cl)c1Cl)NC1CCS(=O)(=O)C1 (configuration not stated) | -6.54 |
| Fc1ccccc1-c1nnc2ccc3ccccc3n12 | -4.34 |
| O=c1c2ccccc2nnn1Cc1ccccc1 | -13.8 |
| CCc1nc2n[nH]c(N)c2c2c1CCCC2 | 15.9 |
| COCCNc1nc(NCCCN2CCCC2=O)c2sccc2n1 | 0.526 |
| CCCCOc1ccc(C2=NNC(=O)CC2)cc1 | 2.01 |
| CCc1cc2c(COC(=O)c3cccc(NS(C)(=O)=O)c3)cc(=O)oc2cc1O | -6.11 |
| COCCNc1nc(Oc2ccc(C(N)=O)cc2)c2sccc2n1 | -5.61 |
| CC(C)Cc1nc2n[nH]c(N)c2c2c1COC(C)(C)C2 | 10.5 |
| Cc1cc(C)c2oc(C(=O)Nc3ccc(S(=O)(=O)Nc4nccc(C)n4)cc3)cc(=O)c2c1 | -2.17 |
| O=C(N/N=C/c1ccc2c(c1)OCO2)c1ccc(Cl)cc1Cl | -15.4 |
| C=CCNC(=O)c1cc(-c2ccc3c(c2)OCO3)on1 | -13.2 |
| COc1ccc(C2CC(=O)Nc3sc(=N)c4c(N)c(C#N)c(N)nc4c32)cc1OC (configuration not stated) | -7.45 |
| Cc1ccsc1/C=N/n1c(-c2ccncc2)n[nH]c1=S | 1.74 |
| COCCNc1nc(N2CCCCC2)c2cnn(C)c2n1 | 7.01 |
| COc1cc2c(cc1OC)C(Cc1ccc(O)cc1)N(C)CC2 (configuration not stated) | -9.53 |
| COc1cc2c(cc1OC)C(Cc1ccc(O)cc1)NCC2 (configuration not stated) | -1.37 |
| c1ccc(-c2nc(NCC3CC3)nc3ccsc23)cc1 | 7.35 |
| CN1CCCCC(NC(=O)c2ccccc2)C1=O (configuration not stated) | 9.94 |
| Cc1nccn1-c1ncnc2sc3c(c12)CCCC3 | -5.65 |
| COc1ccccc1CSc1nc2c(c(=O)n(C)c(=O)n2C)n1C | -8.58 |

| SMILES | activation [%] |
| --- | --- |
| COC(=O)c1ccc(CNC(=O)CCc2c[nH]c3ccccc23)cc1 | -10.2 |
| Cc1nnc2c(NCCC(C)C)nc3ccccc3n12 | -2.67 |
| CCOC(=O)c1nc(NCc2cccnc2)c2ccccc2n1 | -0.868 |
| Cn1c(=O)n(Cc2ccccc2Br)c2ccccc21 | 27.3 |
| CC(C)CCN1CC(O)=C(c2nc(-c3ccc(Cl)cc3)cs2)C1=N | 4.45 |
| C=CCNc1cc(C)oc(=O)c1C(=O)CCC | -6.6 |
| COc1ccccc1CNS(=O)(=O)c1cc(-c2cc(C)no2)ccc1C(C)C | -7.45 |
| COc1ccc(CNC(=O)C2Cc3c(-c4cccc(F)c4)ccnc3O2)cc1OC (configuration not stated) | -55.6 |
| COc1ccccc1Cn1c(=O)oc2ccccc21 | 1.4 |
| COc1ccc(CN2CCOC2=O)cc1OC | -14.9 |
| COC(=O)[C@]1(Cc2ccccc2)N[C@H](CN(C)C(=O)Nc2ccc(C)cc2)[C@@H]2C(=O)N(C)C(=O)[C@@H]21 | -4.45 |
| CCNc1nc(NC(C)C)nc(N(C)C#N)n1 | -1.68 |
| CC1CN(S(=O)(=O)c2cc(C(=O)NC(C)c3cccnc3)ccc2Cl)CC(C)O1 (configuration not stated) | -5.54 |
| COc1cc2c(cc1OC)[C@H](C)N(C(=O)NCc1ccccc1)CC2 | -7.31 |
| CC(=O)Nc1nc(C)nc(-c2ccccc2OC(C)=O)n1 | 25.7 |
| Cc1ccc(C(CC(=O)O)NC(=O)c2ccc(S(=O)(=O)N3CC(C)OC(C)C3)cc2)cc1 (configuration not stated) | -15.2 |
| CCOC1=C2[C@H](c3ccc(C)cc3)N(S(=O)(=O)c3ccc(C)cc3)C[C@H]2n2c(=O)n(-c3ccccc3)c(=O)n2C1 | 0.601 |
| CC(=O)c1cccc(-c2csc3ncnc(Sc4nnnn4C)c23)c1 | 1.21 |
| CN1C(=O)NC(c2ccc(O)cc2)C2=C1CN(c1ccccc1)C2=O (configuration not stated) | -1.76 |
| O=C(CC(NC(=O)c1ccccc1)c1ccccc1)Nc1cccc2ccccc12 (configuration not stated) | -12.6 |
| Cc1ccc(NC(=O)c2ccccc2-c2ccccc2C(=O)O)cc1C | 2.93 |
| C=C(C)C1Cc2c(C)nn(-c3cccc4cccnc34)c2C1 (configuration not stated) | 6.7 |
| O=C(COc1ccc(Cl)cc1)NCCS(=O)(=O)N1CCN(c2ccccc2F)CC1 | -13.2 |

| SMILES | activation [%] |
| --- | --- |
| O=C(COc1cccc2c1CCNC2=O)NC1CCCCC1 | -5.65 |
| COc1ccc(CN(C)C(=O)CCN=C2NS(=O)(=O)c3ccccc32)c(OC)c1 | 3.04 |
| COc1ccc(Cc2nnc(NC(=O)Cc3cccs3)s2)cc1OC | 25.7 |
| CC(C)CC(=O)Nc1cccc(-c2nc3ncccc3o2)c1 | -8.91 |
| CCOC(=O)c1c(C)[nH]c(C(C)=NNC(=O)c2cccs2)c1C | -3.52 |
| CCOC(=O)c1oc2ccccc2c1NC(=O)c1ccco1 | 4 |
| CCCCOc1ccc(SCCCN2CCOCC2)cc1 | 53.8 |
| C/C(=N\NC(=O)CO/N=C(\C)c1cccs1)c1ccc(N)cc1 | -3.9 |
| Cc1ccnc(NS(=O)(=O)c2ccc(NC(=O)CCc3ccccc3)cc2)n1 | 4.42 |
| FC(F)(F)c1ccc(Cl)c(-n2c(Cc3cccs3)n[nH]c2=S)c1 | -10.4 |
| COc1ccc(CNC(=O)C2Cc3c(-c4ccccc4)ccnc3O2)cc1OC (configuration not stated) | 11 |
| O=C(OC1CCOC1=O)c1cc(-c2ccc(Cl)cc2)nc2ccccc12 (configuration not stated) | 8.02 |
| COc1ccc(C2CNC(=O)C2)cc1OC1CCCC1 (configuration not stated) | -4.37 |
| O=S(=O)(NCc1ccccc1)c1ccc(S(=O)(=O)N2CCCCC2)cc1 | -3.85 |
| CCCn1c(O)c(N=NC(=O)c2cccnc2)c2cc(Br)ccc21 | -27 |
| COc1ccc(C(=O)N=C2CCC(C#N)=C3c4cc(OC)c(OC)cc4CCN23)cc1 | -15 |
| C=CCN=c1sc(C(=O)OC)cc(=O)n1CC=C | -3.79 |
| CC(=O)C(C)n1c(CN(C)Cc2ccccc2)nc2c1c(=O)n(C)c(=O)n2C (configuration not stated) | -4.37 |
| COC(=O)C1CCN(c2cc(Cl)nc(N)n2)CC1 | -11 |
| COc1ccc(C(=O)Nc2ccccc2C(=O)NCC2CCCO2)cc1 (configuration not stated) | 5.62 |
| O=C(Nc1ccc(Br)cc1)c1cc2ccccn2n1 | 7.83 |
| O=C(NC(=S)NCC1CCCO1)c1ccc(Cl)cc1Cl (configuration not stated) | 0.701 |
| COC(=O)c1c(C)oc(C)c1S(=O)(=O)Nc1ccc(C(C)C)cc1 | -3.18 |

| SMILES | activation [%] |
| --- | --- |
| COc1ccc(/C=C/c2noc(-c3ccccc3OC(C)=O)n2)cc1 | 4.45 |
| CCCCc1[nH]c(=O)c(C#N)c2c1CCCC2 | -9.04 |
| COC(=O)c1ccc(Oc2ccc(C(F)(F)F)cn2)cc1 | 4.53 |
| c1cc2c(cc1CN1CCN(C3CCCCCC3)CC1)OCO2 | 1.19 |
| CCOc1ncccc1C(=O)NNC(=O)c1ccccc1-n1cccc1 | -4.2 |
| CCOc1ncccc1C(=O)NCc1ccc(C)cc1 | 4.91 |
| O=C(c1cccs1)N(Cc1ccccn1)Cc1ccco1 | -8.86 |
| COc1ccc2nc(CCN(C)C(=O)C3CCC(=O)N(Cc4cccc(F)c4)C3)[nH]c2c1 (configuration not stated) | -15.1 |
| CC1(C)CCCC(C)(C)N1CC(O)COCCOc1ccc(Br)cc1 (configuration not stated) | 0.686 |
| Cc1ccc2c(c1)CCCN2C(=O)c1ccc2c(c1)OCO2 | 1.47 |
| CN(C(=O)c1ccc2c(c1)SC1=NS(=O)(=O)CCN12)C(c1ccccc1)c1ccccc1 | -6.46 |
| CCOc1ccc(CCNC(=O)Cn2ccc3ccccc3c2=O)cc1OCC | -1.1 |
| COc1cc(CN(C)c2ccc(S(=O)(=O)N3CCCC3)cn2)ccc1OC(F)F | 1.77 |
| CC(C)(C)C1=Nn2c(nnc2C2CCCCC2)SC1 | 11.8 |
| COc1ccc(CCNC(=O)CCC(=O)c2cccs2)cc1OC | -22.3 |
| COc1ccc(C2CC(=O)C(c3ccc(C)cc3)=CN2Cc2ccccc2)cc1 (configuration not stated) | -10.9 |
| CCN1CCN(c2nnc(-c3ccccc3)c3ccccc23)CC1 | -5.54 |
| CCn1cc(C(=O)O)c(=O)c2cc(F)c(N3CCN(C(=S)NC(=O)c4cccc(C)c4)CC3)cc21 | -18 |
| CCOC(=O)c1nn(-c2ccccc2)c2nc(Nc3ccccc3)cc(=O)n12 | -13.5 |
| CC1CC1C(=O)Nc1cc(C(F)(F)F)ccc1N1CCOCC1 (configuration not stated) | -7.62 |
